# Screens deposited in PubChem by several laboratories.
# Only some compounds are listed: those with a hit (about 2.2% of all), similar ones and a draw of the others.
# ADAM10 inh – inhibits human ADAM10; O14672; recombinant ADAM10, EDANS/DABCYL FRET peptide cleavage, 3 h; inhibition, % at 7 µM; 0.62% of 370,000 active;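 active = inhibition above a per-campaign cutoff equal to the mean of compounds falling between control-based bounds plus 3 SD, cut at about 20% in these data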;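 note: 0% = DMSO wells while the 100% control is not disclosed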
# NPR2 activator – GC-B (human) receptor activation; P20594; activation, % at 10 µM; 0.11% of 370,000 active; AID 1920062; HEK293-GC-B cells, CNP EC30, cGMP TR-FRET; 0% at EC30 CNP, 100% saturating CNP;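 active = activation at 10 µM reaching about 35% in either raw or pattern-adjusted values, limit read from the data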
# KLK7 zymogen act – activators of human kallikrein-7 zymogen; purified proKLK7, EDANS-DABCYL substrate fluorescence; 100% is mature enzyme control, 0% vehicle; 0.9% of 370,000 active; P49862; activation, % at 7 µM; AID 652039;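 active = activation above the mean of all tested compounds plus 3 SD, computed per campaign excluding outliers beyond control limits, cut at about 13% in these data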
# ADAM17 inh – ADAM17 inhibition, QFRET primary screen; P78536; 0.83% of 370,000 active; recombinant ADAM17, EDANS/DABCYL FRET peptide cleavage; inhibition, % at 6.95 µM;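 active = inhibition above the mean of compounds lying between control limits plus 3 SD, set per campaign, cut at about 8.5% in these data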;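 note: 0% = DMSO-only wells as the low control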
# NPR1 activator – GC-A (human) enzyme activation; P16066; activation, % at 10 µM; 0.14% of 370,000 active; HEK293 GC-A cells, cGMP TR-FRET, EC30 ANP; 0% at EC30 ANP, 100% saturating ANP; in the data active = activation above about 40%
# Target sequence (P16066 whole entry, looked up): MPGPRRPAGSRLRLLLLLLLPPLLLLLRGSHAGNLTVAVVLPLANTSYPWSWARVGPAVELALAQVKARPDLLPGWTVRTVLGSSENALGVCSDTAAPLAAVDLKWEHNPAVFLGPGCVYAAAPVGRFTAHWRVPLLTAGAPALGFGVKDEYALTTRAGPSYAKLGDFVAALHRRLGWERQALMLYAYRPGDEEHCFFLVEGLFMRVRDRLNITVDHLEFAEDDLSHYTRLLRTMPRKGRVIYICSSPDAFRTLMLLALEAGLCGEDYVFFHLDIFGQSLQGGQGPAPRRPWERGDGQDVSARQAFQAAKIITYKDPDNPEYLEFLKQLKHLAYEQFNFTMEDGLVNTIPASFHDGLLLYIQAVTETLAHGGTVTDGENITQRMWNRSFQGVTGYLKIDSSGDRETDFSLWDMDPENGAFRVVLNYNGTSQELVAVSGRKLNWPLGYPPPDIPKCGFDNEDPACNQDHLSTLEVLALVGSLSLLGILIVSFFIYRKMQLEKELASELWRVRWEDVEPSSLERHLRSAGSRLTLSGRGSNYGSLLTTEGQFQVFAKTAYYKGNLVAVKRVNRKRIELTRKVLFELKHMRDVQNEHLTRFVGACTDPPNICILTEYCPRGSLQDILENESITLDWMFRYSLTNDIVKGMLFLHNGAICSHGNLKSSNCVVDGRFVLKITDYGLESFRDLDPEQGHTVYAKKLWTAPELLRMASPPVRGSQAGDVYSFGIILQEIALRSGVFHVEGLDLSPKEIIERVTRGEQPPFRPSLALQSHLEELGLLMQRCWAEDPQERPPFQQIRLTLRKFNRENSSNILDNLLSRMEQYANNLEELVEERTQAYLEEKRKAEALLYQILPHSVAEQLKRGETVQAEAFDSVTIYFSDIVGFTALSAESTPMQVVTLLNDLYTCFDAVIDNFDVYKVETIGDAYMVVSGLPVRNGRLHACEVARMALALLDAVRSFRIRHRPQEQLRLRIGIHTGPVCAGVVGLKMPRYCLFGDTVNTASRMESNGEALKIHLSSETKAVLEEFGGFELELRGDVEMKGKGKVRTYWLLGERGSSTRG
# ADAM10 confirm – confirmation of inhibitors of human ADAM10; shares compounds with ADAM10 inh; ADAM10 QFRET peptide cleavage, EDANS fluorescence; inhibition, % at 6.95 µM; 1% of 2,100 active; AID 743208;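 active = inhibition above about 20% chosen separately for each screening run, limit read from the data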;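 note: 0% = DMSO wells and 100% = marimastat wells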
# ADAM17 ctr – inhibits human ADAM17 in ADAM10 exosite counter-screen; shares compounds with ADAM10 inh; ADAM17 QFRET peptide cleavage, EDANS fluorescence; inhibition, % at 6.95 µM; 0.5% of 2,100 active; AID 743214;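 active = mean triplicate inhibition above the solvent-only control wells' mean plus 3 SD, cut at about 12% in these data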;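 note: 0% = DMSO wells and 100% = marimastat wells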
# ADAM10 counter – ADAM10 inhibition, counter-screen for ADAM17 exosite hits; shares compounds with ADAM17 inh; recombinant ADAM10, EDANS/DABCYL FRET peptide cleavage, 3 h; inhibition, % at 6.95 µM; 47% of 2,900 active;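 active = mean inhibition over the triplicate runs exceeds the activity threshold set in the earlier primary screen, cut at about 20% in these data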;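 note: 0% = DMSO wells and 100% = marimastat wells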
# ADAM17 confirm – human ADAM17 inhibition, confirmation; shares compounds with ADAM17 inh; recombinant ADAM17, EDANS/DABCYL QFRET peptide cleavage; inhibition, % at 6.95 µM; 65% of 2,900 active; AID 743257;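 active = mean inhibition across replicates above the hit cutoff set in the primary screen, cut at about 8.5% in these data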;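 note: 0% = DMSO wells and 100% = marimastat wells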
# An asterisk follows results filed as active; · = no result given.
SMILES,ADAM10 inh,NPR2 activator,KLK7 zymogen act,ADAM17 inh,NPR1 activator,ADAM10 confirm,ADAM17 ctr,ADAM10 counter,ADAM17 confirm
CCOc1ccc(-n2c(SCC(=O)Nc3ccc(OCc4ccccc4)cc3)nnc2-c2ccc(Cl)cc2)cc1,-6.3,3.2,0.3,-3.9,1.4,·,·,·,·
C=CCc1cccc(CNc2nc3ccccc3n2C)c1O,20.1*,-3.4,-0.2,10.9*,-7.9,3.1,1.2,32.2*,16.9*
CC(OC(=O)c1cccc(S(=O)(=O)Nc2cccc(C(F)(F)F)c2)c1)C(=O)Nc1ccc2c(c1)OCCO2 (stereo not given),28.3*,1.6,1.6,9.2*,3.1,4.5,1.3,27.5*,14.5*
CN(C)CCCn1c(SCC(=O)Nc2nc(-c3cccc(Br)c3)cs2)nc2ccccc2c1=O,-6.0,-3.0,-0.5,-4.3,-3.8,·,·,·,·
Brc1ccc(/C=C/C=N/Nc2nc3ccccc3s2)cc1,0.5,1.9,-1.0,-3.2,2.5,·,·,·,·
O=c1[nH]c(=S)[nH]c2c1C(c1cccc(C(F)(F)F)c1)OC(CCc1ccccc1)C2 (stereo not given),26.7*,-5.3,0.3,14.4*,-6.6,5.9,2.2,29.7*,16.4*
CCN1C(=O)[C@H]2[C@@H](c3ccc(-c4ccc(C(C)=O)cc4)cc3)N3CCC[C@@]3(C(=O)OC)[C@H]2C1=O,16.1,3.4,0.5,9.7*,-1.0,·,·,-8.9,0.3
CCN(c1ccccc1)S(=O)(=O)c1ccc(C(=O)Nc2cccc(NC(C)=O)c2)cc1,22.1*,-1.8,-0.8,8.9*,-4.8,7.7,1.7,3.0,3.0
COc1ccc(C2C3=C(CC(C)(C)CC3=O)N(C)C3=C2C(=O)CC(C)(C)C3)cc1OC,-2.0,2.8,0.5,-1.8,-0.3,·,·,·,·
COc1cc(-n2c(C)nc3cc(C(=O)N4CCCN(C(C)=O)CC4)ccc32)cc(OC)c1OC,-16.1,-4.8,-0.1,0.2,0.8,·,·,·,·
CCN(c1ccc(NS(=O)(=O)c2cc(Cl)ccc2Cl)cc1)C(C)C,24.2*,-0.3,0.2,11.2*,1.8,2.5,0.8,13.3,10.0*
COc1cc(/C=C2/SC(=S)N(Cc3ccccc3)C2=O)ccc1O,22.7*,2.1,0.2,12.4*,2.1,6.7,2.1,38.3*,22.0*
O=C1N(CCCO)CCC12CCCCC2,-6.0,0.8,-0.3,-1.9,-0.2,·,·,·,·
O=C(NCc1ccccc1Cl)c1nnc(CS(=O)(=O)c2ccccc2)o1,17.2,-0.7,-0.6,10.9*,4.3,·,·,-1.5,-0.6
COc1ccc(C(c2nnnn2Cc2ccccc2)N2CCN(C/C=C/c3ccccc3)CC2)cc1 (stereo not given),23.8*,2.0,0.2,12.4*,-4.4,1.4,0.7,17.4,11.4*
Cc1ccccc1-n1nc2c(c1NC(=O)c1ccc(S(=O)(=O)N(C)C)cc1)CSC2,17.5,-5.3,-0.7,13.3*,-4.6,·,·,18.0,9.4*
Cc1ccc(-n2c(SCC(=O)NN=Cc3c[nH]c4ccccc34)nnc2-c2ccccc2)cc1,10.8,-13.2,0.2,1.2,-14.7,·,·,·,·
O=c1c2cc(N3CCOCC3)ccc2[nH]c(=S)n1Cc1cccc(Cl)c1,-30.8,9.2,-0.7,-8.1,24.5,·,·,·,·
N#Cc1cnc2ncnn2c1-c1ccccc1,-3.8,-0.4,0.3,1.1,0.6,·,·,·,·
CNc1ccc(C=C2C=Cc3ccccc32)cc1,41.2*,-2.9,-1.1,13.1*,4.0,5.6,1.4,46.4*,18.1*
O=C1OC(Oc2ccccc2)(c2ccccc2)c2ccccc21 (stereo not given),9.6,-8.6,0.5,5.2,-10.0,·,·,·,·
C[C@@H]1CCCCO[C@H](CN(C)S(=O)(=O)c2ccc(F)cc2)[C@@H](C)CN([C@H](C)CO)C(=O)c2cc(NC(=O)Nc3ccc(C(F)(F)F)cc3)ccc2O1,27.4*,1.4,0.2,8.7*,-2.3,15.8,4.2,45.0*,23.5*
O=C(CCc1ccccc1)N[C@H]1[C@@H](OC(=O)c2cccnc2)CCC[C@@]12C(=O)N(Cc1ccccc1)c1ccccc12,4.2,-2.6,0.7,-0.3,-5.2,·,·,·,·
COc1ccc(/C=N/NC(=O)c2ccc(NC(=O)c3cccc([N+](=O)[O-])c3)cc2)c(OC)c1,2.6,5.0,0.0,-1.2,-4.7,·,·,·,·
COc1ccc(C(CC(=O)c2ccc(C)cc2)Nc2ccc([N+](=O)[O-])cc2)cc1 (stereo not given),20.2*,1.1,0.7,14.4*,0.3,6.3,2.2,19.2,13.1*
SMILES,ADAM10 inh,NPR2 activator,KLK7 zymogen act,ADAM17 inh,NPR1 activator,ADAM10 confirm,ADAM17 ctr,ADAM10 counter,ADAM17 confirm
C=CCN(CC#Cc1ccccc1)Cc1ccc(OC)cc1,-5.0,-5.7,-0.3,-1.8,-1.6,·,·,·,·
CCCCCC(=O)N1C[C@@H](n2cc(-c3ccc(F)cc3)nn2)[C@H](O)C[C@@H]1c1ccc(C)cc1,16.5,-4.3,0.3,10.3*,-11.7,·,·,16.8,9.9*
CCN(CC)S(=O)(=O)c1cccc(C(=O)Oc2cccc(NC(=O)c3cccs3)c2)c1,27.0*,2.3,0.5,9.3*,-5.6,8.1,2.9,22.3*,13.2*
Cc1ccc(-c2c(C(=O)NC3CCCC3)oc(=O)c3ccccc23)cc1,7.4,-8.1,0.4,0.4,-16.0,·,·,·,·
C=CCC[C@@H](Cc1ccc(F)cc1)C(=O)OC[C@@H](Cc1c[nH]c2ccccc12)NC(=O)[C@@H](CC=C)CC(=O)NCCO,27.6*,-3.2,1.4,16.6*,-6.3,2.8,0.0,28.7*,14.8*
C/C(C=NNC(=O)CSc1nnc(-c2ccc(Cl)cc2)n1-c1ccc(C)cc1)=C\c1ccccc1,4.5,4.0,0.1,1.9,-5.2,·,·,·,·
Cc1cc(C)c(Nc2cc(S(=O)(=O)O)c(N)c3c2C(=O)c2ccccc2C3=O)c(C)c1,23.3*,-34.9,0.1,8.7*,-29.1,4.0,-1.6,36.0*,17.4*
OC(c1ccc2ccccc2c1)c1ncc(-c2ccc(C(F)(F)F)cc2)[nH]1 (stereo not given),9.7,-3.5,0.1,10.2*,-2.7,·,·,42.4*,22.8*
